Source: PubChem BioAssay
In the library only some 11% were active in any assay of this set; here they are far more common.
G9a block – qHTS Assay for Inhibitors of Histone Lysine Methyltransferase G9a. Histone-lysine N-methyltransferase EHMT2 (Homo sapiens), Q96KQ7. G9a H3K9 monomethylation, AlphaScreen, 2 h. Potency, µM (highest dose often 102 µM), without a hit: at the highest dose activity, negative = inhibition, actives largely listed as inhibitors. hit rate 8.8% among 350,000; note: potency is the fitted concentration of half-maximal effect; % is set by controls: 0 for no effect and ±100 for the full control effect; nearly all actives have a fitted effect of over 75% in size
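AlphaScreen detection with an anti-monomethyl H3K9 antibody quantified product after a 2 h room-temperature reaction containing 500 nM biotinylated H3K9 peptide, 20 µM SAM and 20 nM enzyme, which had been preincubated 15 min with compound.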
L3MBTL1 block – qHTS Assay for the Inhibitors of L3MBTL1; Potency, µM (top dose mostly 57.1 µM), for inactives: at the highest dose activity, negative = inhibition, most hits filed as inhibitors; AID 485360, 2010; AlphaScreen L3MBTL1–H3K9me1 peptide binding; hit rate 0.66% among 230,000; note: potency is the fitted concentration of half-maximal effect; % is set by controls: 0 for no effect and ±100 for the full control effect; nearly all actives have a fitted effect of over 60% in size
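Displacement of a biotinylated histone H3(1-15) peptide monomethylated at Lys9 (75 nM) from L3MBTL1 (50 nM) was measured by AlphaScreen after a 30 min room-temperature compound incubation; cefsulodin titration served as intraplate control.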
JMJD2A Tudor inh – qHTS Assay for Inhibitors of JMJD2A-Tudor Domain; Lysine-specific demethylase 4A (Homo sapiens), O75164; AlphaScreen JMJD2A-Tudor / H3K4me3 peptide binding; Potency, µM (series often up to 114 µM), for inactives: at the highest dose activity change, negative = inhibition, most hits filed as inhibitors; hit rate 4.4% among 390,000; AID 504339, 2011; note: potency is the fitted concentration of half-maximal effect; % is set by controls: 0 for no effect and ±100 for the full control effect; nearly all actives have a fitted effect of over 50% in size
PI5P4K alpha inh – qHTS for Inhibitors of phosphatidylinositol 5-phosphate 4-kinase (PI5P4K) | max response, % | hit rate 1.2% among 330,000 | Phosphatidylinositol 5-phosphate 4-kinase type-2 alpha (Homo sapiens), P48426 | AID 652105, 2013 | PI5P4Kalpha enzyme, ADP-Glo luminescence, 60 min; active compounds read low; active = max response of -50% or lower; inconclusive = between -30% and -50%; inactive = -30% or higher; note: value at the top dose of about 77 µM; % is set by controls: 0 for no effect and ±100 for the full control effect
Target sequence (P48426 whole entry, looked up): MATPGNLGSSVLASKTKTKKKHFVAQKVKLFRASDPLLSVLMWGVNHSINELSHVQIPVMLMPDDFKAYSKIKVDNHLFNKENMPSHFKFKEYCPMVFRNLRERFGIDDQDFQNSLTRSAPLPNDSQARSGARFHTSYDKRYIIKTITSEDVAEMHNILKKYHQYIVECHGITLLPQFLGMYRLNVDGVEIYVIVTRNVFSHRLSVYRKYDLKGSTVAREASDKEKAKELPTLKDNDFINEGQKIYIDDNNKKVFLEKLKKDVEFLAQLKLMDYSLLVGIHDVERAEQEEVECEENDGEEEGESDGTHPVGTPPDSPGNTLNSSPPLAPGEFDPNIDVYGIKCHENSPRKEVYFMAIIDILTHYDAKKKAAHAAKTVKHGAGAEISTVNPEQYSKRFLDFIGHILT
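Human PI5P4Kalpha with substrate in 0.038 M HEPES pH 7.4, 0.28 mM EGTA, 0.1% CHAPS, 5% DMSO; reaction started with 5 microM ATP (final), 60 min at room temperature. ADP formed read by ADP-Glo luminescence.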
HP1b binding inh – HTS for Inhibitors of HP1-beta Chromodomain Interactions with Methylated Histone Tails; AID 540317, 2011; hit rate 0.56% among 390,000; Potency, µM (doses to about 114 µM), without a hit: top-dose activity change, negative = inhibition, most hits filed as inhibitors; AlphaScreen HP1-beta / biotin-H3K9me3 peptide binding; note: potency is the fitted concentration of half-maximal effect; nearly all actives have a fitted effect of over 70% in size
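Compound inhibition of the preformed complex between 50 nM HP1-beta and 50 nM biotinylated H3K9me3 peptide was read by AlphaScreen. Buffer was PBS pH 7.4 with 0.01% Tween-20. Incubations ran 30 min at room temperature, with 10 ug/mL donor/acceptor beads.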
BAZ2B block – qHTS Assay for Inhibitors of BAZ2B | hit rate 4.4% among 360,000 | Bromodomain adjacent to zinc finger domain protein 2B (Homo sapiens), Q9UIF8 | AID 504333, 2011 | AlphaScreen BAZ2B-H3K14Ac peptide displacement | Potency, µM (highest dose often 114 µM), for the others: at the highest dose activity change, negative = inhibition, actives largely listed as inhibitors; note: potency is the fitted concentration of half-maximal effect; % is set by controls: 0 for no effect and ±100 for the full control effect; nearly all actives have a fitted effect of over 60% in size
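AlphaScreen displacement of biotin-H3(5-23)K14Ac peptide (50 nM final) from BAZ2B (50 nM final) in PBS pH 7.4, 0.01% Tween-20; complex preformed 30 min RT, then compounds (top 110 uM) 30 min RT, beads 20 min dark.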
* hit, by the source's call; ? = inconclusive; . = not tested or not shown; [ ] = dose if it differs, or a comment. Unless noted, calls come from the whole dose curve; as a rule, active = well fitted inhibition curve with a large enough effect; inconclusive = small, poorly fitted or top-dose-only effect; inactive = no such curve, though single readings can be large or run the other way.

SMILES | G9a block | L3MBTL1 block | JMJD2A Tudor inh | PI5P4K alpha inh | HP1b binding inh | BAZ2B block
COc1ccc(C2c3[nH]c4ccccc4c3CCN2Cc2ccoc2)c(F)c1 (centres undefined) | 45µM* | -6% | ? | 8 | -12% | ?
CCOc1ccc(/C=C/C(=O)c2ccccc2)cc1 | 212% | 11% | 71% | -30 | 87% | 55%
COc1ccccc1C(=O)CN1C(=O)NC2(CCc3ccccc32)C1=O (centres undefined) | 50µM* | -1% | -17% | -10 | 34% | 11%
CCOC(=O)c1cc2occc2n1CCCN1C(=O)c2ccccc2C1=O | 14µM* | . | ? | . | ? | 50µM*
COc1ccc(Nc2cc(C)c3c(O)cccc3n2)cc1 | . | . | -28%[11.4 µM] | -27 | -13% | 45µM*
COc1ccc(NC(=O)C(=O)NCc2ccco2)c(OC)c1 | -5%[59 µM] | . | -5% | . | 35% | 7%
O=C(NCCc1ccc(Cl)cc1)c1ccc(CSCc2ccccc2Cl)o1 | 27%[59 µM] | . | 3% | . | 69% | 18%
CCn1ccc2cc(S(=O)(=O)N3CCCN(C(=O)Nc4ccc(C)cc4)CC3)ccc21 | 7%[59 µM] | . | -9% | . | 15%[57 µM] | -2%
CC(=O)CC[N+](C)(C)C | . | . | -1% | -6 | 79µM* | .
CCCCc1ccc(NS(=O)(=O)c2ccc(N3CCCCS3(=O)=O)cc2)cc1 | 5%[12.7 µM] | . | -15% | . | 21% | -16%
COc1ccc(NC(=S)N(CCc2c(C)[nH]c3ccc(C)cc23)Cc2ccco2)cc1 | 79µM* | -12% | ? | -2 | -10% | ?
COC(=O)c1ccc(NC(=O)c2nn(C)c3c2CS(=O)(=O)c2ccccc2-3)cc1 | 1%[59 µM] | . | -16% | . | 11% | -3%
Cc1ccc(/C=C2/SC(=O)NC2=S)o1 | 18µM* | . | 40µM* | -93* | ? | 50µM*
COc1cc(-c2cc(C(=O)Nc3cccc(C(C)=O)c3)c3ccccc3n2)cc(OC)c1OC | -1% | . | -15% | 4 | 38% | -11%
Oc1c(N=NC(=S)Nc2ccccc2F)c2ccccc2n1Cc1ccccc1F | 11µM* | . | ? | 9 | ? | -32%
CCOC(=O)N1CCN(C(=S)NC(=O)c2cncc(Br)c2)CC1 | 4µM* | 6% | -14% | 2 | -11% | -30%
Cc1cc(/C=N/Nc2ccc([N+](=O)[O-])cn2)c(C)n1-c1ccccc1 | ? | . | -32% | -17 | 7% | ?
COc1ccc(-c2c3c(=O)n(C)c(=O)n(C)c3cn2-c2cc(OC)ccc2OC)cc1 | 45µM* | -13% | ? | 3 | -24% | ?
CCOC(=O)N1CCN(C2=C(NS(=O)(=O)c3ccc(Br)cc3)C(=O)c3ccccc3C2=O)CC1 | . | . | . | -19 | . | .
Cc1c(Cl)c(-c2n[nH]c(=S)n2-c2ccccc2)nn1C | 8.9µM* | 0% | 4.5µM* | 0 | 28% | 2%
CCOC(=O)COc1nc(C)c(Br)c(OC)n1 | ? | -1% | -1% | . | 18% | 0%
Cc1ccc(N(Cc2ccco2)C(=O)c2ccc(N3CCCCC3)c([N+](=O)[O-])c2)cc1 | ? | ? | 18µM* | 7 | ? | ?
Cc1csc(NC(=O)CSc2ncc(-c3ccccc3)[nH]2)n1 | 3.2µM* | -12% | -27% | 7 | 3% | 50µM*
C=C(C)C(=O)Nc1cccc(C2=NOC3(C2)C[C@@H](C(N)=O)N(C(=O)/C(C)=C/C)C3)c1 (some centres undefined) | ? | . | 3.2µM* | ? | 3.5µM* | 1.8µM*
COc1ccccc1C(=O)Nc1cc(Cl)ccc1O | 56µM* | -3% | -10% | 2 | 10% | -1%
O=C(CCS(=O)(=O)c1ccc(Cl)cc1)Nc1nnc(-c2ccco2)o1 | -37% | -4% | ? | 4 | 37% | ?
